# In PubChem BioAssay AID1259240 (Keith Lab, Institute of Cancer Science, University of …, 2017):
# Active and inactive are the calls of the source. Rule as the data show it: active = fold change mostly below about -2 (no sharp cut-off); inactive = mostly above about -1.8.
# Assay: TERT promoter activity modulators, primary screen, cell-based, luciferase reporter, human (AID 1259240)
# Settings: A2780 TERT promoter luciferase reporter, 16 h; at 20 µM, fold versus average of vehicle-only wells
SMILES,fold change,outcome
COc1ccc(C(=O)CSc2nnc(Cc3cc(=O)[nH]c(=O)[nH]3)n2-c2ccc(Cl)cc2)cc1,-1.34 (inactive),
CC(C)CNC(=O)CSc1nc(-c2cccs2)cc(C(F)(F)F)n1,-2.24 (active),
Cc1[nH]n(-c2nc3ccccc3[nH]2)c(=O)c1C=Nc1ccc(F)cc1,,inactive
COc1cc(-c2nc3sccn3c2Nc2ccc(OC)c(OC)c2)ccc1O,-1.31 (inactive),
O=C(NC1CCCc2ccccc21)c1cccc(NC2=NC3CS(=O)(=O)CC3S2)c1 (stereo not given),1.36 (inactive),
Cc1nnc(SCc2nc(-c3ccc(Cl)cc3)no2)n1-c1ccccc1,-1.9 (inactive),
COc1ccc(C2C=C(c3cccnc3)Nc3nc4ccccc4n32)cc1 (stereo not given),,inactive
COc1ccc(OC(C)c2nc(-c3ccc(C)cc3)no2)cc1 (stereo not given),-1.29 (inactive),
CC(=O)N1CSCC1C(=O)N1CCN(c2ccc(N3CCOCC3)nn2)CC1 (stereo not given),-1.03 (inactive),
O=C(Nc1ccc(C(F)(F)F)cc1)C1CCCN1S(=O)(=O)c1cccc2nsnc12 (stereo not given),-1.19 (inactive),
CCN1C(=O)N(CC)C2C1N(C(C)=O)C(=O)N2C(C)=O (stereo not given),-1.76 (inactive),
Cc1cc(C)n(-c2nc3cc(Cl)ccc3nc2Cl)n1,1.03 (inactive),
O=S(=O)(NCc1ccccn1)c1cccc2cccnc12,-1.29 (inactive),
CC1CCCCC1NC(=O)c1cc2c(s1)-c1ccccc1OC2 (stereo not given),-2.96 (active),
Cc1nc(SCC(=O)c2ccccc2)c2c(=O)n(C)c(=O)n(C)c2n1,1.14 (inactive),
Cc1ccc2oc(-c3cc(NC(=O)c4ccc5c(c4)OCCO5)ccc3O)nc2c1,,active
CCn1c(SCC(=O)Nc2nnc(C)s2)nnc1-c1c[nH]c2ccccc12,,inactive
COc1nc(OCCNS(=O)(=O)c2ccc(C)cc2)nc(N(C)C)n1,-1.19 (inactive),
Cc1ccc(-c2n[nH]c3c2C(c2cccc(O)c2)NC3=O)cc1 (stereo not given),-1.62 (inactive),
CCCCN(CC)CCNS(=O)(=O)c1cccc2cccnc12,-1.21 (inactive),

SMILES,fold change,outcome
CCc1ccc(S(=O)(=O)n2c(C)nc3ccccc32)cc1,-2.42 (active),
CC(CC(=O)NCCc1c[nH]c2ccccc12)CC1=NS(=O)(=O)c2ccccc2N1 (stereo not given),-1.46 (inactive),
Cc1ccccc1-c1nc(CSCC(=O)O)c(C)o1,-1.01 (inactive),
O=C(O)CSc1ncn(-c2ccccc2)n1,-4.67 (active),
CCOC(=O)C1CCN(c2c(Nc3ccc4c(c3)OCCO4)c(=O)c2=O)CC1,-1.02 (inactive),
OCCn1c(-c2ccc(Br)cc2)cn2c3ccccc3nc12,-1.06 (inactive),
COc1cc(NC(=O)c2onc(C)c2Cl)cc(OC)c1OC,1.32 (inactive),
Cc1ccc(-c2n[nH]c3c2C(c2cccc([N+](=O)[O-])c2)NC3=O)cc1 (stereo not given),1.04 (inactive),
COCCNC(=O)Cn1cc(/C=C2/C(=O)N(C)c3ccccc32)c2cc(Br)ccc21,-1.01 (inactive),
Cc1ccc2c(C)nc(NC3=NCN(C4CCCC4)CN3)nc2c1,-2 (inactive),
CC(=O)NCCNC(=O)c1cccn2c(=O)c3c4c(sc3nc12)CCCC4,-1.41 (inactive),
O=S1(=O)NC(=NC2CCCCCC2)c2ccccc21,,inactive
COC(=O)CCn1nc(-c2ccc(Cl)cc2)c2ccccc2c1=O,-1.07 (inactive),
Cc1cc(C)cc(-c2nc(-c3cccnc3)no2)c1,-2.32 (active),
COC(=O)c1ccc(-c2ccc(/C=C3/NC(=O)N(c4ccccc4)C3=O)o2)cc1,-2.59 (active),
Fc1ccc(Nc2nnc(Cc3ccncc3)c3ccccc23)cc1,-1.37 (inactive),
COc1cccc(-c2nc(S(=O)(=O)c3ccc(C)cc3)c(N(C)C)o2)c1,-1.82 (inactive),
CCOC(=O)C1=C(CS(=O)(=O)c2ccc(C)cc2)NC(=O)NC1c1ccc(OC)cc1OC (stereo not given),-1.29 (inactive),
Cc1cc(C)cc(N2CN=c3s/c(=C4\C(=O)Nc5ccccc54)c(=O)n3C2)c1,-1.15 (inactive),
O=S(=O)(NCc1ccc2c(c1)OCO2)c1cccc2cccnc12,-1.35 (inactive),
